From PubChem
Rows were chosen to be rich in hits. Some 3.1% of all compounds tested hit in one or more screens of this group.
Rin1 Abl inh – blocks binding of human Rin1 to Abl. P00519+Q13671. TR-FRET Rin1/Abl binding, biochemical. 360,000 tested, 0.4% active. inhibition, % at 7.35 µM; in the data active means inhibition above about 5%, passing the limit was not always enough
PAFAH2 inh – inhibitors of human PAFAH2 | recombinant PAFAH2, FP-rhodamine activity probe, fluorescence polarization | inhibition, % at 3.39 µM | 340,000 tested, 0.99% active | AID 492956;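 active means inhibition above the mean over all tested compounds plus 3 SD, cut at about 30% in these data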;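 further: inhibitors block probe labeling of enzyme so polarization drops; 0% = enzyme with DMSO and 100% = wells lacking PAFAH2 protein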
PAFAH1B3 FP inh – inhibitors of human PAFAH1B3; Q15102; recombinant PAFAH1B3, FP-rhodamine probe, fluorescence polarization; inhibition, % at 3.39 µM; 340,000 tested, 0.28% active; AID 492972;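 active means inhibition above the screen-wide average of all tested compounds plus 3 SD, cut at about 25% in these data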;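 further: 0% = enzyme with DMSO only and 100% = wells lacking PAFAH1B3 protein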
Target sequence (Q15102 whole entry, looked up): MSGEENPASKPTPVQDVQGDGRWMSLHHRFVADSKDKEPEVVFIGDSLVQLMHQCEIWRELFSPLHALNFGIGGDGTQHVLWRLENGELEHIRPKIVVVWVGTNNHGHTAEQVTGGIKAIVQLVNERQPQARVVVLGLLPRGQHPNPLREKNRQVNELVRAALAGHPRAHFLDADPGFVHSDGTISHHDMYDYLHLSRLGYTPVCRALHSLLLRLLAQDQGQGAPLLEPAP
E coli Lon inh – inhibitors of E. coli Lon protease; P0A9M0; purified E. coli Lon protease, fluorescence polarization; 360,000 tested, 0.42% active; inhibition, % at 7.94 µM; in the data active means inhibition above about 13%, passing the limit was not always enough;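 further: 0% = enzyme with probe and DMSO and 100% = no enzyme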
pPAFAH inh – inhibitors of human plasma PAF acetylhydrolase (pPAFAH); 330,000 tested, 1.5% active; inhibition, % at 3.39 µM; Q13093; recombinant pPAFAH, FP-rhodamine probe fluorescence polarization;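 active means inhibition above the mean inhibition across the screen plus 3 SD, cut at about 25% in these data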;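 further: inhibitors block binding of the rhodamine activity-based probe so polarization drops; 0% = enzyme with DMSO and 100% = wells lacking pPAFAH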
PAFAH1B2 FP inh – blocks human PAF acetylhydrolase 1b catalytic subunit 2; AID 492953; inhibition, % at 3.39 µM; P68402; 340,000 tested, 1.2% active; recombinant PAFAH1B2, FP-rhodamine activity probe, fluorescence polarization;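 active means inhibition above the mean of all tested compounds plus 3 SD, cut at about 24% in these data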;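 further: 0% = enzyme with DMSO and 100% = wells lacking PAFAH1B2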
Target sequence (P68402 whole entry, looked up): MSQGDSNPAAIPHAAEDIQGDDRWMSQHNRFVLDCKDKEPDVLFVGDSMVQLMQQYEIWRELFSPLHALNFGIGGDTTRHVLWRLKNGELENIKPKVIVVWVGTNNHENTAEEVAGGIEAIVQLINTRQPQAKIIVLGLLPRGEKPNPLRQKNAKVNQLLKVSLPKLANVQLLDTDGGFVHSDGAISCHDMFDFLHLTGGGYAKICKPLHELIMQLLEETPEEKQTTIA
* hit, by the source's call; nt = no result given.

SMILES	Rin1 Abl inh	PAFAH2 inh	PAFAH1B3 FP inh	E coli Lon inh	pPAFAH inh	PAFAH1B2 FP inh
CC(C)(C)OC(=O)NCCCCCNC(=O)c1[nH]cnc1C(=O)NC1CCN(C(=O)OC(C)(C)C)CC1	2	0	4	-10	10	1
Clc1ccc(-c2csc3ncnc(NCCN4CCOCC4)c23)cc1	2	4	2	-12	-2	1
COc1ccc(C(Nc2ccccn2)c2oc(CO)cc(=O)c2O)cc1 (stereo unspecified)	7.4*	0	4	-17	8	-3
CN(CC(=O)Nc1ccc(C#N)cc1)Cc1ccc(Cl)cc1	1	8	16	-5	2	31*
CS(=O)(=O)N(CC(=O)NCCSc1ccccc1)c1ccc2c(c1)OCO2	0	6	4	0	5	4
CN(CC(=O)Nc1ccc(F)cc1)C(=O)COC(=O)/C=C/c1cccs1	-2	6	-3	-2	2	4
O=C(O)c1ccc(N/N=C/c2cc3cc4c(cc3nc2Cl)OCCO4)cc1	-3	2	4	-5	30*	8
N#CC1=C(SCC(=O)NC23CC4CC(CC(C4)C2)C3)NC(=O)C(C#N)C12CCCCC2 (stereo unspecified)	3	33*	2	6	7	37*
COC(=O)Cc1csc(Nc2ccc(F)c(Cl)c2)n1	6	5	11	-1	25*	2
CCCCCn1c(SCC(=O)c2ccccc2)nc2cc(C(=O)NCC3CCCO3)ccc2c1=O (stereo unspecified)	-2	-2	-2	7	nt	1
O=C(Nc1ncccc1O)c1cccc(S(=O)(=O)N2CCc3ccccc32)c1	2	34*	-5	7	5	48*
O=C(CSc1ncnc2sccc12)NCc1ccc2c(c1)OCO2	2	-4	11	-10	4	0
CS(=O)(=O)c1nc(-c2ccccc2)cc(C(F)(F)F)n1	-2	-4	3	-8	25*	-2
CN(C)C(=O)CCc1ccc2c3c([nH]c2c1)[C@]1(C)[C@@H](C(=O)N2CCCCC2)C[C@H](CC(=O)NCC24CC5CC(CC(C5)C2)C4)C(=O)N1CC3	-3	1	7	-1	31*	5
COc1cc(/C=N/Nc2ccc(Cl)c(C(=O)O)c2)ccc1OC(=O)c1ccc(F)cc1	0	4	12	-1	3	1
C[C@H](CO)N1C[C@H](C)[C@H](CN(C)CC2CCCCC2)Oc2ccc(NS(=O)(=O)c3ccc(F)cc3)cc2CC1=O	5	5	11	-6	30*	4
O=C(N/N=C/c1cc(Br)cc(Br)c1O)c1cccc(N2CCCC2=O)c1	1	8	19	1	17	8
O=C(COc1ccccc1F)NC12CC3CC(CC(C3)C1)C2	-2	0	-2	-2	-3	7
CCC(=O)OC1(C)C(=O)C=C2C=C(c3ccc(C#N)cc3)OC=C2C1=O (stereo unspecified)	2	11	18	-8	33*	7
O=c1c2cc(Br)ccc2[nH]c(=S)n1Cc1ccccc1	1	1	10	-3	26*	8
CCOC(=O)c1c(C)c2c(=O)[nH]cnc2n1-c1ccccc1	-4	-4	8	-1	4	3
CCOCCOC(=O)COc1ccc2c(-c3ccccc3)cc(=O)oc2c1	1	-5	6	10	13	-2
COc1ccc2[nH]c3c(c2c1)CCN1C(=O)C(CC(=O)NCCN2CCOCC2)C[C@H](C(=O)N2CCOCC2)[C@@]31C (stereo partly specified)	0	-3	5	11	1	1
CC(=O)N/C(=C\c1ccccc1)C(=O)OCC(=O)N(C)C1CCS(=O)(=O)C1 (stereo unspecified)	2	2	-2	-7	4	0
N#Cc1c(SC(C(=O)O)c2ccccc2)nc2c(c1-c1cccs1)CCCC2 (stereo unspecified)	-20	-2	11	-44	20	27*
SMILES	Rin1 Abl inh	PAFAH2 inh	PAFAH1B3 FP inh	E coli Lon inh	pPAFAH inh	PAFAH1B2 FP inh
O=C(CCc1c[nH]c2ccccc12)NCCc1ccc(Cl)cc1	2	10	3	5	0	28*
Oc1cc(NCCN2CCOCC2)cc2cccnc12	2	2	54*	3	4	-1
CC1CCCC(NC(=O)COC(=O)c2ccccc2NC(=O)c2ccco2)C1C (stereo unspecified)	-3	-10	3	-2	3	-5
CCn1cc(CN2CCC(n3nccc3NC(=O)c3cccc(F)c3)CC2)cn1	2	1	4	-4	1	0
Nc1ccccc1SCC(=O)Nc1ccc2c(c1)OCO2	-1	2	-11	-3	5	-4
CC(C)c1ccc(C2OCC(C)([N+](=O)[O-])CO2)cc1 (stereo unspecified)	0	-3	7	8	nt	0
CC1(C)CC2CC(C)(CN2S(=O)(=O)c2cccc(N)c2)C1 (stereo unspecified)	-3	-4	6	6	-3	24*
O=C(O)c1ccccc1/C=N/NC(=O)c1cc(-c2ccco2)nc2ccccc12	2	19	15	-11	32*	1
CC(C)(C)c1ccc(C(=O)N2CCC2(C)C(=O)NCc2cccs2)cc1 (stereo unspecified)	1	nt	nt	6	nt	nt
C=CCC[C@H](Cc1ccc(F)cc1)C(=O)OC[C@H](Cc1c[nH]c2ccccc12)NC(=O)[C@@H](CC=C)CC(=O)NCCO	-2	9	10	-2	27*	2
N#Cc1c(SCC(=O)Nc2ccc(C(F)(F)F)cc2)sc2c(O)cc(=O)[nH]c12	-1	-8	9	-9	25*	10
N#CC1C(=O)NC(=O)C(C#N)C12CCCC2 (stereo unspecified)	1	nt	nt	-5	nt	nt
COC(=O)c1cn(C(=O)c2ccc3c(c2)OCO3)c2ccccc12	2	nt	nt	2	nt	nt
N#C/C(=C\c1ccc(-c2cccc([N+](=O)[O-])c2)o1)C(=O)Nc1nc(-c2cccs2)cs1	2	-1	3	4	33*	5
[O-][n+]1cccc2c(Br)cc(Br)c(O)c21	5	13	21	2	34*	4
COc1cc(/C=N/NC(=O)c2sc3nc(C)cc(C)c3c2N)ccc1O	-2	nt	nt	-3	31*	nt
O=C(COC(=O)c1ccc(Cl)nc1)NC1CCCc2ccccc21 (stereo unspecified)	-4	10	21	-12	5	9
O=c1cc(-c2ccc(O)cc2)oc2c([C@@H]3O[C@H](CO)[C@@H](O)[C@H](O)[C@H]3O)c(O)c([C@@H]3O[C@H](CO)[C@@H](O)[C@H](O)[C@H]3O)c(O)c12	1	2	10	-7	6	4
O=C(O)c1cc(-c2ccco2)nc2cc3ccccc3cc12	-4	4	15	-16	25*	4
